# About 2,100 (3.2%) of roughly 65,000 compounds showed an effect of 50% or more. The median lay at about -52%. Many of the other results were omitted from the sample, so strong results are more common in it than they were.
# Test system: Plasmodium falciparum
# Test: Screen against P. falciparum Asexual Blood Stage (ABS), at 5uM
# Type: functional, Dd2
# Conditions: tested at 5 uM
row,Compound,INHIBITION [%]
1,CN(CCc1ccccc1)Cc1nc2c(cnn2C)c(=O)[nH]1,-38.8
2,COCCN1CCN(Cc2ccncc2)[C@H]2CS(=O)(=O)C[C@H]21,-111
3,Cc1sc2nc(CCN)nc(N3CCC(N4CCCC4)CC3)c2c1C,84.3
4,O=C(c1ccoc1)N1CCO[C@@H]2CNC[C@@H]21,-14.6
5,Fc1cccc(Nc2nc(N3CCCC3)nc3c2CNCC3)c1,84.3
6,CCN1CCC2(CC1)CC(NCc1cccc(C)n1)c1ccccc1O2 (stereo not drawn),91.3
7,CCOc1ccc(CNCC(O)c2ccccc2)cc1Cl (stereo not drawn),89.4
8,COc1ccc(-c2c(C)nn3c(=N)c(C#N)n[nH]c23)cc1OC,87.8
9,Cc1cc(CN2C[C@@H]3COC[C@]3(CNS(C)(=O)=O)C2)no1,-20.4
10,CN1CCO[C@@H]2CN(S(=O)(=O)c3cccnc3)C[C@@H]2C1,-79
11,Cc1ccc(C(=O)N2C[C@@H]3CCCO[C@@H]3[C@H](N3CCCC3)C2)cn1,-108
12,N#Cc1cccc(CN2CCO[C@@H]3CNC[C@@H]32)c1,-52.7
13,COC[C@]12COC[C@H]1CN(Cc1ccc3ccccc3n1)C2,-29.2
14,Cc1noc(C)c1CN(C)C(=O)C1CCCCN1CC(C)C (stereo not drawn),21.5
15,NC1(c2nc(-c3cccs3)cc(=O)[nH]2)CCCCC1,-95.6
16,CCc1cc(N2CCC(NC3CN4CCC3CC4)CC2)nc(N(C)C)n1 (stereo not drawn),-25.1
17,c1ccc2c(c1)CCC21CN(CCc2ccncc2)CCO1 (stereo not drawn),-30.5
18,c1cc(CN2C[C@@H]3OCCN(CC4CCCO4)[C@@H]3C2)ccn1 (stereo partly drawn),-111
19,COc1ccc(C)cc1CC(=O)N1CCN(CC(C)O)CC1 (stereo not drawn),-34.3
20,c1ccc(CO[C@@H]2CC[C@H]3[C@H]2OCCN3Cc2ccsc2)nc1,-80.3
21,COc1ccc(NC(=O)Nc2cnc(N3CCN(C)CC3)nc2)cc1Cl,87.9
22,Cn1cccc1C(CNC(=O)COc1ccc(Cl)cc1Cl)N1CCCC1 (stereo not drawn),74.3

row,Compound,INHIBITION [%]
1,COc1ncccc1CN1C[C@H]2CCN(C(C)C)C[C@H]2C1,9.06
2,COCCN1C[C@H]2CCC[C@@H](CNc3ncccn3)[C@H]2C1,23.6
3,CN1C[C@@H]2COC[C@]2(C(=O)NCc2cccs2)C1,-12.4
4,Cc1ccc2c(n1)N(C)CCN(CCN1CCCC1)C2,-5.37
5,Cc1cc(-n2cccn2)ccc1CN1CCOCC(CN(C)C)C1 (stereo not drawn),73
6,O=C(c1ccncc1)N1CCN2C[C@H](Oc3cccnc3)C[C@H]2C1,-77
7,COc1cc(CNCC(O)c2ccc(F)c(F)c2)cc2c1OCO2 (stereo not drawn),78.2
8,c1cc(COC[C@]23COC[C@H]2CN(CC2CCC2)C3)ccn1,-81.5
9,CSCCCN1CC[C@@]2(O)CCN(c3ncccn3)C[C@H]2C1,16.4
10,c1ccc(N2CCCC3(CCN(Cc4ccsc4)C3)C2)nc1 (stereo not drawn),82.6
11,Cc1ccc(CN2CCC3(CC2)CC3CN(C)Cc2cccnc2)o1 (stereo not drawn),70.8
12,O=C(NC1CC1)C1CCN(c2cccc(C(F)(F)F)n2)CC1,79.4
13,O=C([C@H]1C[C@H]2OCC[C@H]2N(Cc2ccccn2)C1)N1CCCCO1,-88.5
14,CS(=O)(=O)N1CCC2(CCCN(Cc3ccccn3)C2)CC1,-200
15,CCN1CCN(C)C(=O)C12CCN(C(=O)Cc1ccccn1)CC2,-113
16,O=C1Nc2ccccc2CC12CCCN2Cc1cccnc1 (stereo not drawn),-69.2
17,COCCN1CCO[C@H]2CCN(C(=O)c3ccnnc3)CC[C@@H]21,-39.1
18,Cc1c(C(C)N)cnn1-c1cccc2ccccc12 (stereo not drawn),74.5
19,Cc1cccc(CN2CCCC(O)(CNCc3ncccc3C)C2=O)c1 (stereo not drawn),82.1
20,COCCN1C[C@@H]2[C@@H](OC)CCN(Cc3cccc(C)n3)[C@@H]2C1,-1.19
21,O=S(=O)(C1CC1)N1CCC2(CC1)CN(Cc1ccccn1)CCO2,-110
22,Cc1cccc(CN2C[C@@H]3OCCN(c4cnccn4)[C@@H]3C2)n1,4.89

row,Compound,INHIBITION [%]
1,c1cc(CN2CC[C@@H]3CN(c4cnccn4)C[C@@H]3C2)ccn1,-72.2
2,FC(F)(F)c1cc(-c2cccs2)nc(N2CCN3CCCC3C2)n1 (stereo not drawn),-47.6
3,CN1CCN(C(=O)c2cn(Cc3ccccc3)c3ncccc23)CC1,-70.4
4,CN(C)CCNC(=O)c1ccn(-c2ccc3ccccn23)n1,84
5,Cc1ccc(C)c(OCCNC(=O)[C@@H]2CCCCN2)c1,79.4
6,CCC1CNCc2cc3c(OC)ccc(OC)c3nc2O1 (stereo not drawn),-11
7,Cc1nc(C)c(C)c(N2CCC3(CCN(C)C3)C2)n1 (stereo not drawn),19.5
8,Cc1noc(C)c1CN1CC[C@H]2[C@H]1CCN2CC1CCOCC1,-92
9,c1cc(CN2CCCC23CCCN(Cc2ccoc2)C3)ccn1 (stereo not drawn),-105
10,NCC1[C@H]2CN(Cc3ccccc3F)C[C@@H]12 (stereo partly drawn),68.2
11,O=C(O)[C@H]1CN(Cc2ccccc2)C[C@@H]1C(=O)c1ccccc1,-40.5
12,Cc1ccc(C(O)CN2CCN(Cc3nccn3C)CC2)cc1C (stereo not drawn),80.4
13,Cc1nc(COC[C@H]2CC[C@H]3NCC[C@H]3O2)cs1,-29.9
14,c1ccc(OCC2C[C@@H]3[C@@H](C2)OCCN3Cc2ccoc2)nc1 (stereo partly drawn),12
15,Cn1ccnc1C(O)(CCNCc1ccc(Cl)o1)C(F)(F)F (stereo not drawn),71.1
16,Cc1ccccc1CNCC(O)c1ccc(OC(C)C)cc1 (stereo not drawn),92.4
17,Cc1ccc2[nH]c(-c3cn(C4CCNCC4)nn3)nc2c1C,85.5
18,COc1ccccc1C(C)(C)NCc1ccc(C)o1,77.9
19,O=C1CC[C@H]2[C@H](CCN2Cc2ccccn2)N1CC1CCOCC1,-82.3
20,O=C(c1ccccc1-n1cnnn1)N1CCC2(CC1)OCCO2,-76.9
21,CN(C)CCN1CCCC12CCN(C(=O)c1ccncc1)CC2,-98.9
22,COc1ccc(C(=O)C2CCCN(Cc3cnn(C)c3C)C2)c(OC)c1 (stereo not drawn),39.5

row,Compound,INHIBITION [%]
1,CC(=O)N(c1ccc(F)cc1)c1nc(CN2CCCC2C(C)C)cs1 (stereo not drawn),90.3
2,O=C(CC1CCCC1)NCCNCc1cccc2c1OCCO2,71.6
3,O=C(NCc1ccccn1)[C@]12COC[C@H]1CN(Cc1ccsc1)C2,-42.4
4,COc1cnc(N2CC(N3CCOCC3)C2)nc1-c1ccnn1C,75.3
5,CN(C)c1ncc2c(n1)C1(CCN(Cc3cccnc3)C1)COC2 (stereo not drawn),-4.75
6,c1cc2c(cc1C1(CNC3=NCCN3)CCCC1)OCCO2,81.1
7,Cc1nnc([C@H]2C[C@@H]3CCN(Cc4cc(C)on4)C[C@H]3O2)[nH]1,-33.8
8,CC(C)(C)c1nccc(C2(c3ccccc3Cl)CCNCC2)n1,76.1
9,CC1CCC2(CC1)NC(=O)c1cc(Br)ccc1-n1nnnc12 (stereo not drawn),-65.8
10,Cc1c(CN2CCCC(C(=O)c3ccc(C(C)(C)C)cc3)C2)cnn1C (stereo not drawn),57.9
11,CC(C)N1CCN(C(=O)Cc2csc(-c3ccco3)n2)CC1,-22.2
12,O=C(NCC1CC1)C1CCC2(CCNCC2)C1 (stereo not drawn),-31.3
13,CC(C)(C)C(=O)NCCNCc1ccc(Cl)c2cccnc12,77.7
14,Cc1c(CNC2CCN(c3ccccc3OC(F)F)C2)cnn1C (stereo not drawn),71
15,c1cnc(N2CCOCC3(CCCN(Cc4cccs4)C3)C2)nc1 (stereo not drawn),-15.6
16,COCCNC(=O)[C@H]1CN2CCC1C[C@@H]2Cn1cc(C(C)(C)C)nn1 (stereo partly drawn),-65.8
17,COCC(=O)NC[C@H]1C[C@@H]2CCN1C[C@@H]2CN(C)c1ccccc1,-64.8
18,COc1ccc(CC(C)(O)CNC(=O)c2cccs2)cc1 (stereo not drawn),89.1
19,CC(Cc1c(F)cccc1F)NC(=O)NCc1ncnn1C (stereo not drawn),-43.1
20,Cc1cccnc1N1CC2(CCN(Cc3cccnc3)C2)C1,-50.1
21,Cc1nn(-c2ccc(C(=O)O)cc2)c2c1C(c1cccs1)SCC(=O)N2 (stereo not drawn),-57.4
22,O=C(c1c[nH]c(=O)c(Cl)c1)N1C[C@H]2CC[C@@H](C1)N(CC1CCC1)C2,-110

row,Compound,INHIBITION [%]
1,Cc1nnc(N2CCCC3(CN(Cc4ccncc4)CCO3)C2)o1 (stereo not drawn),-78.8
2,Clc1ccc(C2(CNC3=NCCN3)CCCC2)cc1,83.7
3,O=C(CSc1ccccn1)N1CCN(CCO)[C@@H]2CS(=O)(=O)C[C@@H]21,-35.4
4,CC(=O)N1CCN([C@@H]2CN(C(=O)Cc3ccccc3C)C[C@H]2O)CC1,-146
5,CC(C)(C)n1cc(C(=O)O)c(-c2ccc(F)cc2F)n1,-86.4
6,O=C(NC[C@]12COC[C@H]1CN(Cc1cccnc1)C2)C1CCC1,-49.9
7,COc1ccc(C(=O)C2CCCN(Cc3cccc(F)c3)C2)c(OC)c1 (stereo not drawn),23.9
8,c1csc(CN2C[C@@H]3COC[C@]3(COCc3ccncc3)C2)c1,-42.6
9,Cc1sc2nc(CCN)nc(N(CCN(C)C)CC3CCCO3)c2c1C (stereo not drawn),70.2
10,Fc1cnc(N2CCN3C[C@H](Oc4cncnc4)C[C@H]3C2)nc1,-74.8
11,Cn1nc(C2CC2)c2c1NC(=O)CC2c1cc(CN2CCCC2)cs1 (stereo not drawn),81.9
12,CC(C)=CCN1C[C@@H]2CC[C@H]1CN(C(=O)CSc1ccncc1)C2,-26.7
13,CCCn1cc(C(=O)NCCCC(N)=O)c2ccccc21,-75
14,NC(CC1CCCCC1)c1ccccc1 (stereo not drawn),55.4
15,CC(C)C1CCCN1C(=O)c1ccc(-n2ncc(C#N)c2N)cc1 (stereo not drawn),71.4
16,Cc1nn(-c2ncccn2)c2c1C(c1cnn(C)c1)SCC(=O)N2 (stereo not drawn),-15
17,COc1cccc(CNC(C)C)c1OCc1ccc(C)cc1,73.7
18,O=C(Cc1ccc(F)cc1)N1CCN(CC(O)c2ccccc2)CC1 (stereo not drawn),-18
19,O=C(c1cnc(-c2ccccc2)s1)N1CCC2(CC1)OCCO2,-174
20,CCOc1ccc(Br)cc1C1CCCCN1 (stereo not drawn),78.2

# — ChEMBL document CHEMBL4513216, “Probing the Open Global Health Chemical Diversity Library for Multistage-Active Starting Points for Next-Generation Antimalarials” (ACS Infect Dis, 2020)
